Several values for one entry are separate records, joined by “and”; a condition that tells them apart may be missing. Equal values may be shown once. Records with an inconclusive call do not appear. Activity calls are given as the source filed them. Rule for the calls, unless noted: active = hit-call score of the fitted dose curve at least 0.9, where 1 is the maximum; inactive = score below 0.9.
Columns and labels:
[1] = TOX21_TR_RXR_BLA_Antagonist_Followup_viability: Viability Assessment in the Tox21 Thyroid Hormone Receptor beta Retinoid X Receptor alpha (RXRa) Antagonism Beta-lactamase (BLA) Follow-Up Assay (AID 2283979; active = hit-call score of the fitted dose curve at least 0.9, where 1 is the maximum)
Outline: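 RXRa-bla HEK293T cells (2,500/well, phenol red-free DMEM, 2% charcoal-stripped FBS) were attached 5 h, then exposed to compounds at 11 concentrations in triplicate for 16 h at 37C. Viability measured by CellTiter-Glo ATP luminescence, bidirectional fitting versus DMSO.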

DIO1 (gene 1733) = experiment: CCTE_GLTED_hDIO1: CCTE's human Deiodinase 1 (DIO1) Inhibition Assay, Great Lakes Toxicology and Ecology Division (GLTED) Lab (AID 2283987; active = hit-call score of the fitted dose curve at least 0.9, where 1 is the maximum;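 note: isolated human DIO1 enzyme in a cell-free setup rather than cells; enzyme activity read as free iodide liberated from substrate via Sandell-Kolthoff colorimetry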)
Outline: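 Cell-free hDIO1 assay, triplicate plates. Absorbance of the Sandell-Kolthoff reaction reports enzyme-liberated iodide; iodinated chemicals or nitrite, iron and thiocyanate may interfere.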

[2] = CCTE_Harrill_HTTr_Viability_PRF_DMEM_6hr: (Pilot) CCTE's 6-hour Cell Viability Assessment for the High-Throughput Transcriptomics (HTTr) Platform, in MCF-7 cells cultured phenol red-free DMEM + 10% charcoal-stripped fetal bovine serum, Harrill Lab (AID 2283976)
Outline: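 MCF-7 cells in phenol red-free DMEM with 10% charcoal-stripped FBS exposed 6 hours to an eight-point dilution series. Propidium iodide exclusion imaged; curves fitted bidirectionally against DMSO.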

[3] = CCTE_Harrill_HTTr_Viability_PRF_DMEM_12hr: (Pilot) CCTE's 12-hour Cell Viability Assessment for the High-Throughput Transcriptomics (HTTr) Platform, in MCF-7 cells cultured in phenol red-free DMEM + 10% charcoal-stripped fetal bovine serum, Harrill Lab (AID 2283977)
Outline: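 MCF-7 cells in phenol red-free DMEM with 10% charcoal-stripped FBS exposed 12 hours to an eight-point dilution series. Viability assessed by high-content imaging of propidium iodide exclusion; bidirectional fit versus DMSO.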

[4] = CCTE_Harrill_HTTr_Viability_PRF_DMEM_24hr: (Pilot) CCTE's 24-hour Cell Viability Assessment for the High-Throughput Transcriptomics (HTTr) Platform, in MCF-7 cells cultured in phenol red-free DMEM + 10% charcoal-stripped fetal bovine serum, Harrill Lab (AID 2283980)
Outline: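 MCF-7 cells in phenol red-free DMEM with 10% charcoal-stripped FBS, eight-point dilution series, 24 h exposure. Membrane integrity by propidium iodide exclusion with high content imaging; bidirectional fit vs DMSO.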

[5] = CCTE_Harrill_HTTr_Apoptosis_DMEM_6hr: (Pilot) CCTE's 6-hour Apoptosis Assessment for the High-Throughput Transcriptomics (HTTr) Platform, in MCF-7 cells cultured in DMEM + 10% fetal bovine serum, Harrill Lab (AID 2283981)
Outline: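 Caspase-3/7 activation read by high content imaging with CellEvent Caspase 3/7 Green in MCF-7 cells (DMEM + 10% FBS), 6 h after dosing; eight-point dilution series. Bidirectional fitting relative to DMSO baseline.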

[6] = CCTE_Harrill_HTTr_Apoptosis_DMEM_12hr: (Pilot) CCTE's 12-hour Apoptosis Assessment for the High-Throughput Transcriptomics (HTTr) Platform, in MCF-7 cells cultured in DMEM + 10% fetal bovine serum, Harrill Lab (AID 2283982)
Outline: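 MCF-7 cells in DMEM + 10% FBS, exposed 12 h to an eight-point dilution series; caspase-3/7 activation imaged with CellEvent Green. Bidirectional fit versus DMSO.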

[7] = CCTE_Harrill_HTTr_Apoptosis_DMEM_24hr: (Pilot) CCTE's 24-hour Apoptosis Assessment for the High-Throughput Transcriptomics (HTTr) Platform, in MCF-7 cells cultured in DMEM + 10% fetal bovine serum, Harrill Lab (AID 2283983)
Outline: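 MCF-7 cells in DMEM + 10% FBS, eight-point dilution series, 24 h exposure. Caspase-3/7 activation imaged by high-content imaging with CellEvent Caspase 3/7 Green. Bidirectional curve fitting against DMSO baseline.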

[8] = CCTE_Harrill_HTTr_Apoptosis_PRF_DMEM_6hr: (Pilot) CCTE's 6-hour Apoptosis Assessment for the High-Throughput Transcriptomics (HTTr) Platform, in MCF-7 cells cultured phenol red-free DMEM + 10% charcoal-stripped fetal bovine serum, Harrill Lab (AID 2283984)
Text: This is a cell-based assay that evaluates apoptosis using high content imaging to evaluate activation of caspase-3/7 using the CellEvent Caspase 3/7 Green detection reagent in 384-well format.One of seven assay components measured from the CCTE_Harrill_HTTr_Apoptosis assay. This was part of a pilot experiment. This is a cell-based assay that evaluates apoptosis in MCF-7 cells cultured in phenol red-free DMEM + 10% charcoal-stripped fetal bovine serum. High content imaging is used to evaluate activation of caspase-3/7 using the CellEvent Caspase 3/7 Green detection reagent. Measurements are taken at 6 hours after chemical dosing in 384-well format.The assay component endpoint CCTE_Harrill_HTTr_Apoptosis_PRF_DMEM_6hr was analyzed with bidirectional fitting relation to DMSO as the negative control and baseline of activity. Using a type of viability reporter, gain-of-signal activity can be used to evaluate activation of caspase-3/7 using the CellEvent Caspase 3/7 Green detection reagent to understand changes in apoptosis. To generalize the intended target to other relatable targets, this assay endpoint is annotated to cell cycle, where the subfamily is apoptosis.
Chemicals were tested in MCF7 cells in an eight point dilution series with a six hour exposure duration.

[9] = CCTE_Harrill_HTTr_Apoptosis_PRF_DMEM_24hr: (Pilot) CCTE's 24-hour Apoptosis Assessment for the High-Throughput Transcriptomics (HTTr) Platform, in MCF-7 cells cultured in phenol red-free DMEM + 10% charcoal-stripped fetal bovine serum, Harrill Lab (AID 2283986)
Outline: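 MCF-7 cells in phenol red-free DMEM with 10% charcoal-stripped FBS, exposed 24 h across an eight-point dilution series. Caspase-3/7 activation imaged with CellEvent Green by high content imaging; bidirectional fitting against DMSO.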

## O=c1[nH]cc(F)c(=O)[nH]1
[1]
  outcome: inactive

## Cc1cc(=O)[nH]c(=S)[nH]1
DIO1 (gene 1733)
  AC50: 16.4 µM (active)

## CCOC(=O)C(C)(C)Oc1ccc(Cl)cc1
[2]
  outcome: inactive
[3]
  outcome: inactive
[4]
  outcome: inactive
[5]
  outcome: inactive
[6]
  outcome: inactive
[7]
  outcome: inactive
[8]
  outcome: inactive
[9]
  outcome: inactive

## CCCCC(CC)COC(=O)CC(C(=O)OCC(CC)CCCC)S(=O)(=O)O (stereo not drawn)
DIO1 (gene 1733)
  AC50: 96.2 µM (active)

## CCCc1cc(=O)[nH]c(=S)[nH]1
DIO1 (gene 1733)
  AC50: 3.82 µM (active) and 5.5 µM (active)

## Nc1nc(N)c2nc(CNc3ccc(C(=O)N[C@@H](CCC(=O)O)C(=O)O)cc3)cnc2n1
[1]
  outcome: inactive

Reference: PubChem BioAssay (EPA / NIEHS)
